# From PMC7819943, “Rice protein-binding microarrays: a tool to detect cis-acting elements near promoter regions in rice”
# The full ranking holds about 39,000 sequences; the median of “fluorescence intensity (a.u.)” is about 4,300, and the highest 2% start at about 39,000. For the sample, the highest values were picked, then their nearest neighbours and some sequences at random.
# Biological target: T1, OsSMF1 (Oryza sativa, UniProt Q6ZLB0 1-436)
# T1 sequence: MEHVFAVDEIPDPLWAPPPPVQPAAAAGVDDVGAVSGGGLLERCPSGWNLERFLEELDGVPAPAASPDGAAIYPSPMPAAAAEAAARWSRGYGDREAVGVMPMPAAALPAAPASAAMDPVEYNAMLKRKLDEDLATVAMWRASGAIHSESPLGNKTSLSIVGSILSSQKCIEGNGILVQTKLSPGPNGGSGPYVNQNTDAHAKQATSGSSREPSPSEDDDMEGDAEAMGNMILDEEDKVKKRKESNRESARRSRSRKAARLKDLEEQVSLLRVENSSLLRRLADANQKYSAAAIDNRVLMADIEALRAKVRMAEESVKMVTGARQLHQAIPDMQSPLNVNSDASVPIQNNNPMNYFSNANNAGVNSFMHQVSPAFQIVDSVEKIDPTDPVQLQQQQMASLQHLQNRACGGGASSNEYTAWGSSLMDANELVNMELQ
# Test: protein-binding microarray (RPBM); PBS, 2% BSA, 51.3 ng/ul salmon testes DNA, 50 uM zinc acetate, 200 nM TF, 25 C, 1 h; high values mean tight binding
# Details: protein: recombinant; tags: N-terminal polyhistidine and DsRed monomer fusion (pET32a); chain copies: 2; label: CyDye5-dUTP incorporated in the synthesized complementary strand; 3' TTTTT single-stranded linker to array surface; dsDNA, one strand shown
# Method in brief: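 Binding signal here means per-feature fluorescence intensity in arbitrary units. The values were read on an Axon 4000B scanner after a custom Agilent array, double-stranded by primer extension with Cy5-dUTP, was incubated with 200 nM protein at 25 °C for 1 h in PBS with 2% BSA, salmon testes DNA and 50 µM zinc acetate, then washed. The proteins were transcription factors with an N-terminal polyhistidine tag and DsRed, expressed in E. coli BL21-CodonPlus and purified on Ni–NTA.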
row,Sequence,binding signal
1,TATAGTGGCAACGCATGCTGACGTTACGGTGTACCGCCGTCGGAGTCACCTAGTGCAG,5900 fluorescence intensity (a.u.)
2,GCAGTATATGTGTGTGTGCTTTCTTTTGGGATAGAGTCTGCGGAGTCACCTAGTGCAG,3460 fluorescence intensity (a.u.)
3,GCTTGCTTTGTCACATGCAGTTTTACACCTTTTATTTCTCCGGAGTCACCTAGTGCAG,6070 fluorescence intensity (a.u.)
4,TTGAGTCAGTAGTGTTGACAACGGTCAAGGTGCCACGTCACGGAGTCACCTAGTGCAG,26100 fluorescence intensity (a.u.)
5,TATGGAGTTTACTATTCTCCTGATTATTACAAAATTTATACGGAGTCACCTAGTGCAG,30000 fluorescence intensity (a.u.)
6,CAATTCATCTATAACTAATTTAATAGTCAATTCATACAATCGGAGTCACCTAGTGCAG,44100 fluorescence intensity (a.u.)
7,GGATCCCATTAACACGTGTCACCGTGGCATGCCACGTCATCGGAGTCACCTAGTGCAG,51400 fluorescence intensity (a.u.)
8,TTGGAAGTTTATGTGTGTAGAAAAGTTTTGATGTAATGAACGGAGTCACCTAGTGCAG,44400 fluorescence intensity (a.u.)
9,TTCGCGCGCCACCTCCTCGCGCTCGCCTGCTTCTTCTCCCCGGAGTCACCTAGTGCAG,3380 fluorescence intensity (a.u.)
10,GACAACCGAACACGTCGAGCCAGCGAATGATGAAACCCCACGGAGTCACCTAGTGCAG,31800 fluorescence intensity (a.u.)
11,AATCTACTTCCTCCGTTTTATGTTATAAGACTTTCTAGCACGGAGTCACCTAGTGCAG,3140 fluorescence intensity (a.u.)
12,GCCGTGAACCAAAGCTCTTGCCGTGCTGTGCCGTGCCGGTCGGAGTCACCTAGTGCAG,3220 fluorescence intensity (a.u.)
13,CTGAGCTGCCACCTCCGCCGCCGCCAGCATGATGGCCTTGCGGAGTCACCTAGTGCAG,42500 fluorescence intensity (a.u.)
14,TTACTACACGGATCGCGGTCACGTCACGTGGTCCATAGTCCGGAGTCACCTAGTGCAG,6690 fluorescence intensity (a.u.)
15,CATCATCATCTCTTCTCCTCTCTCTCTCTCTTTCCTTTTCCGGAGTCACCTAGTGCAG,8580 fluorescence intensity (a.u.)
16,AATTATCTTGAAGCACCTCAACTCAACCTGATGTCATACACGGAGTCACCTAGTGCAG,4390 fluorescence intensity (a.u.)
17,GCTTATCGATAAACTCAGTGTATTTGCATTCAAATTTTGACGGAGTCACCTAGTGCAG,3660 fluorescence intensity (a.u.)
18,ATCGGCAAACGCGTTCCACCAAAACCCTCCACGTCAGCATCGGAGTCACCTAGTGCAG,29800 fluorescence intensity (a.u.)
19,CGCCATGGGAGCACTCCCCATCTTGTCCTCTACCGCCGCGCGGAGTCACCTAGTGCAG,3250 fluorescence intensity (a.u.)
20,CGACGTCGGCGAGGGAGGGCTTCCTGGGCACGTCGGCGAGCGGAGTCACCTAGTGCAG,3150 fluorescence intensity (a.u.)
21,TGGGATGATCAAATGACTGCCACACTGTCATGTTCCTCTGCGGAGTCACCTAGTGCAG,3610 fluorescence intensity (a.u.)

row,Sequence,binding signal
1,GCCTCCACCTCGCTGCTGCTCCGCCAGCTAGTAGCCGCCACGGAGTCACCTAGTGCAG,3350 fluorescence intensity (a.u.)
2,ACATCTAAAAGTAACTTGAGTTTTCTAAGCAACACATAAGCGGAGTCACCTAGTGCAG,24700 fluorescence intensity (a.u.)
3,CCAACCATGCTTCGCAGTTGTCACAGAACGTCAACAGTGCCGGAGTCACCTAGTGCAG,3460 fluorescence intensity (a.u.)
4,ACATGGGCCGCAATCAGGTCACGTGGCTAGGCCTTGGGCCCGGAGTCACCTAGTGCAG,3230 fluorescence intensity (a.u.)
5,CGCGCCATCGGCACGCTGGGCCAACACGGCACGGTGGACCCGGAGTCACCTAGTGCAG,3820 fluorescence intensity (a.u.)
6,TGCTGCCAGAGTCAGTAGGTGCCCTCTTCCACCTGCAGACCGGAGTCACCTAGTGCAG,3270 fluorescence intensity (a.u.)
7,TAGATGTTACTCCCTCCGTCCCTTCGTCCTAAAATGTAGCCGGAGTCACCTAGTGCAG,35900 fluorescence intensity (a.u.)
8,CTATATTTTACTATAAGCTTAATCAAACTTCAAAATATTTCGGAGTCACCTAGTGCAG,14400 fluorescence intensity (a.u.)
9,GTTCCATTGGTTTGTAATAATGAAGCCTGCCTAGTGCTTTCGGAGTCACCTAGTGCAG,32100 fluorescence intensity (a.u.)
10,CACTTTTATGACATTTTCAACCATACTATTTTCCTTAAAGCGGAGTCACCTAGTGCAG,39800 fluorescence intensity (a.u.)
11,TTGATGGCGATCTGCGAGGCCGTGCGGGTCACGGAGCGCGCGGAGTCACCTAGTGCAG,30900 fluorescence intensity (a.u.)
12,CAAAGCGGCCCAACAATGAACACGTCACTTGTATTCACTACGGAGTCACCTAGTGCAG,7510 fluorescence intensity (a.u.)
13,AGAGGAAGAGGAAGAAGAGGTCATTCCGCCACGTCCCGGACGGAGTCACCTAGTGCAG,7090 fluorescence intensity (a.u.)
14,ACTAAACAGATTTTCTTTAAAGTTTATGCAGAAAAGTTTCCGGAGTCACCTAGTGCAG,5060 fluorescence intensity (a.u.)
15,TTTGGTGCGAGCGAAATACCAGGATCTTTATACACATAGCCGGAGTCACCTAGTGCAG,58000 fluorescence intensity (a.u.)
16,CCCAGCTGTCTTTCCTCCAGGTCACCTGACAAATGTCACTCGGAGTCACCTAGTGCAG,3950 fluorescence intensity (a.u.)
17,ACCGAGTAGATCACTTCCGTGCAAGTTGGTTGACAAGTATCGGAGTCACCTAGTGCAG,3480 fluorescence intensity (a.u.)
18,CCTTAGACCTTCTGGATTACATCGTAAGCTGGCTTCTCCTCGGAGTCACCTAGTGCAG,3490 fluorescence intensity (a.u.)
19,GCCAGCTGCCACGTGGGACAAAATCGGGGTCAAAACCACCCGGAGTCACCTAGTGCAG,12700 fluorescence intensity (a.u.)
20,CGCGCTGTCTGCACCGCCGCCGCCGCCGCCGGCGGAACCCCGGAGTCACCTAGTGCAG,25200 fluorescence intensity (a.u.)
21,GTATCCATTCCTGCAAATCCAAGTTGGCAATTCCGAGGGCCGGAGTCACCTAGTGCAG,3340 fluorescence intensity (a.u.)
